Measurements as given in PubChem BioAssay (NCI).
This is part of a sample that, as a whole, favours compounds with a hit. Of some 83,000 tested, about 20% had one in any assay.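 The test compound was applied at a single concentration to cells in 96-well plates for 48 hours, and percent growth was recorded.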 Active and inactive are the calls of the source. Rule for the calls: active = growth percent below 10; inactive = the rest.

Legend:
Assay in all cases: NCI-60 one-dose screen, 48 h (100 = growth as untreated, 0 = no growth, -100 = all killed)
Conditions in all cases: 10 µM unless noted
NCI-H23 lung = tested on: NCI-H23 lung
NCI-H226 lung = tested on: NCI-H226 lung
NCI-H322M lung = tested on: NCI-H322M lung
HOP-62 NSCLC = tested on: HOP-62 NSCLC
NCI-H460 lung = tested on: NCI-H460 lung
HOP-92 NSCLC = tested on: HOP-92 NSCLC
NCI-H522 lung = tested on: NCI-H522 lung
A549/ATCC NSCLC = tested on: A549/ATCC NSCLC
786-0 renal = tested on: 786-0 renal
COLO 205 colon = tested on: COLO 205 colon
DU-145 prostate = tested on: DU-145 prostate
K-562 leukemia = tested on: K-562 leukemia
MALME-3M melanoma = tested on: MALME-3M melanoma
MDA-MB-231 breast = tested on: MDA-MB-231 breast
RXF 393 renal = tested on: RXF 393 renal
SF-268 CNS = tested on: SF-268 CNS
SF-295 CNS = tested on: SF-295 CNS
SF-539 CNS = tested on: SF-539 CNS
UACC-257 melanoma = tested on: UACC-257 melanoma
M14 melanoma = tested on: M14 melanoma

Measured: growth

CCc1c(C)c2cc3c(c(C)c2oc1=O)OCC(=O)N3
inactive: NCI-H23 lung 63.5% | NCI-H226 lung 52.4% | NCI-H322M lung 60.7% | HOP-62 NSCLC 73.5% | NCI-H460 lung 43.2% | HOP-92 NSCLC 50.7% | NCI-H522 lung 58.2% | A549/ATCC NSCLC 47% | 786-0 renal 48.2% | COLO 205 colon 83% | DU-145 prostate 72.5% | K-562 leukemia 82.5% | MALME-3M melanoma 79% | MDA-MB-231 breast 65.6% | RXF 393 renal 68% | SF-268 CNS 68.3% | SF-295 CNS 71.7% | SF-539 CNS 67.8% | UACC-257 melanoma 84.3% | M14 melanoma 88.8%

CCOc1ccc(-n2c(-c3cc(OC)c(OC)c(OC)c3)nnc2-c2ccc(OC)cc2N)cc1
inactive: NCI-H23 lung 76.4% | NCI-H226 lung 80.1% | NCI-H322M lung 81.3% | HOP-62 NSCLC 78.3% | NCI-H460 lung 42.3% | HOP-92 NSCLC 73.1% | NCI-H522 lung 52.6% | A549/ATCC NSCLC 54.9% | 786-0 renal 89.5% | COLO 205 colon 51% | DU-145 prostate 57.6% | K-562 leukemia 70.3% | MALME-3M melanoma 79.7% | MDA-MB-231 breast 82.7% | RXF 393 renal 51.9% | SF-268 CNS 86.9% | SF-295 CNS 84.8% | SF-539 CNS 77.6% | UACC-257 melanoma 57.2% | M14 melanoma 68.1%

C=C1C(=O)O[C@H]2[C@H]1CC/C(C(=O)Nc1ccc(OC)c(C(N)=O)c1O)=C\CC[C@@]1(C)O[C@@H]21
inactive: NCI-H23 lung 73.4% | NCI-H226 lung 61.3% | NCI-H322M lung 108% | HOP-62 NSCLC 85.1% | NCI-H460 lung 92% | HOP-92 NSCLC 26.4% | A549/ATCC NSCLC 77.8% | 786-0 renal 43.1% | COLO 205 colon 10.7% | DU-145 prostate 36.3% | K-562 leukemia 22.9% | MALME-3M melanoma 21% | MDA-MB-231 breast 58.4% | SF-268 CNS 86.3% | SF-295 CNS 94.9% | SF-539 CNS 60.5% | UACC-257 melanoma 51.1% | M14 melanoma 55.8%
active: NCI-H522 lung 5.78% | RXF 393 renal 3.02%

Cc1ccc2c(c1)Nc1ccc(C)cc1C2(C)C
inactive: NCI-H23 lung 94.9% | NCI-H226 lung 98.3% | NCI-H322M lung 114% | HOP-62 NSCLC 78.9% | NCI-H460 lung 109% | HOP-92 NSCLC 81.1% | NCI-H522 lung 68% | A549/ATCC NSCLC 93.1% | 786-0 renal 84.7% | COLO 205 colon 84.3% | DU-145 prostate 107% | K-562 leukemia 97.4% | MALME-3M melanoma 98.9% | MDA-MB-231 breast 114% | RXF 393 renal 101% | SF-268 CNS 105% | SF-295 CNS 101% | SF-539 CNS 95.7% | UACC-257 melanoma 110% | M14 melanoma 98.2%

CN(CCNCc1ccccn1)CCNCc1ccccn1
active: NCI-H226 lung -63.6% | NCI-H322M lung 9.06% | HOP-62 NSCLC 4.07% | NCI-H460 lung -7.2% | HOP-92 NSCLC -7.3% | A549/ATCC NSCLC 0.123% | 786-0 renal -3.78% | COLO 205 colon -5.61% | K-562 leukemia 2.92% | MALME-3M melanoma -21.8% | MDA-MB-231 breast 1.53% | RXF 393 renal -24.3% | SF-295 CNS -6% | SF-539 CNS 3.15% | UACC-257 melanoma -35.8% | M14 melanoma -18.3%
inactive: NCI-H23 lung 18.2% | NCI-H522 lung 18.9% | DU-145 prostate 11.3% | SF-268 CNS 20.3%

O=S(=O)(CCN1CCOCC1)Nc1cncc(-c2ccc3ncnc(Nc4ccc(F)c(Cl)c4)c3c2)c1
inactive: NCI-H23 lung 74.8% | NCI-H226 lung 84.8% | NCI-H322M lung 33.8% | HOP-62 NSCLC 40% | NCI-H460 lung 98.6% | HOP-92 NSCLC 13% | NCI-H522 lung 54.8% | A549/ATCC NSCLC 77.2% | 786-0 renal 58.9% | COLO 205 colon 64.9% | DU-145 prostate 65.3% | K-562 leukemia 96.5% | MALME-3M melanoma 57.7% | MDA-MB-231 breast 67.9% | RXF 393 renal 84.6% | SF-268 CNS 63.5% | SF-295 CNS 82.1% | SF-539 CNS 75.1% | UACC-257 melanoma 87.6% | M14 melanoma 73.3%

CCN(CC)CCN1C(=O)c2c(c3c4ccccc4[nH]c3c3[nH]c4ccccc4c23)C1=O
inactive: NCI-H23 lung 85.6% | NCI-H226 lung 86.6% | NCI-H322M lung 66.6% | HOP-62 NSCLC 64.7% | NCI-H460 lung 69% | HOP-92 NSCLC 86.4% | NCI-H522 lung 69.4% | A549/ATCC NSCLC 82.2% | 786-0 renal 83.6% | COLO 205 colon 75.8% | DU-145 prostate 105% | K-562 leukemia 17.8% | MALME-3M melanoma 86.1% | MDA-MB-231 breast 83.8% | RXF 393 renal 83.6% | SF-268 CNS 87.3% | SF-295 CNS 84.7% | SF-539 CNS 88.8% | UACC-257 melanoma 105% | M14 melanoma 79.5%

CCc1cccc(-c2ccccc2)c1
inactive: NCI-H23 lung 107% | NCI-H226 lung 109% | NCI-H322M lung 107% | HOP-62 NSCLC 101% | NCI-H460 lung 108% | HOP-92 NSCLC 92.9% | NCI-H522 lung 106% | A549/ATCC NSCLC 104% | 786-0 renal 98.8% | COLO 205 colon 105% | DU-145 prostate 110% | K-562 leukemia 109% | MALME-3M melanoma 114% | MDA-MB-231 breast 114% | RXF 393 renal 130% | SF-268 CNS 108% | SF-295 CNS 107% | SF-539 CNS 97.6% | UACC-257 melanoma 99.1% | M14 melanoma 92.6%
